Measurements published in PubChem BioAssay.
Several values for one entry are separate records, joined by “and”; a condition that tells them apart may be missing. Equal entries are not always repeated. Activity calls are given as the source filed them.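 Rule for the calls, unless noted: active = compounds whose cell count with miR-34 switched on is under 0.7 times the count with it off; inactive = the rest.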

Key:
[1] = hESC survival regulators, cell-based (AID 493140; call rule not given here;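 note: cells exposed to compounds for four days before counting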); conditions: human embryonic stem cell survival screen; stronger effect = higher value
[2] = liver-stage malaria parasite growth inhibition, primary screen, cell-based, HepG2, luciferase luminescence, HepG2 viability (AID 624349; in the data active = parasite load remaining mostly below about 12%, no sharp cut-off; inactive = mostly above about 10%;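 note: 100% = mean of DMSO negative control wells on the same plate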); conditions: P. berghei liver stage in HepG2, luciferase luminescence, concentration not given here; parasite load remaining: stronger effect = lower value; viability: measured here: HepG2 viability without parasites
[3] = stimulators of nuclear beta-catenin in C2C12, primary screen, imaging, WNT3A-conditioned medium, mouse C2C12, NPC library (AID 1117326; in the data active = nuclear beta-catenin stimulation mostly above about 4.2%, no sharp cut-off; inactive = mostly below about 10%); conditions: stronger effect = higher value
[4] = stimulators of insulin release from INS-1E, primary screen, cell-based, 5 mM glucose, NPC library (AID 1117329;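 active = compound raises insulin release from rat beta cells at 5 mM glucose, no numeric limit stated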); conditions: rat INS-1E insulin secretion, at 10 µM, stronger effect = higher value
[5] = growth inhibition of GSK3B-pretreated HCT116 cells – cell-based, CellTiter-Glo, 0.2 to 20 µM (AID 1117336;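 active = compounds lowering colon cancer cell viability after pretreatment blocking the GSK3B kinase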); conditions: HCT116 viability after GSK3B inhibitor, at 20 µM, stronger effect = higher value
[6] = inhibition of endothelial tube formation, primary screen, imaging, VEGF stimulated, CD31 staining, tube area, NPC library (AID 1117340;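 active = compound that reduces growth-factor-driven endothelial tube area in a mixed cell culture, no cutoff stated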); conditions: VEGF-stimulated ADSC/ECFC co-culture, at 10 µM, stronger effect = higher value
[7] = glucagon-like peptide 1 release enhancers, primary assay, NCI-H716 cell line, NPC library (AID 1117341;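 active = compound raises GLP1 secretion from the human gut endocrine cells, with no numeric limit stated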); conditions: NCI-H716 cells, at 10 µM, stronger effect = higher value
[8] = HCT116 colon cancer cell growth inhibition, primary screen, CellTiter-Glo luminescence, NPC library (AID 1117342;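 active = compounds that lower survival of HCT116 colon cancer cells in the luminescence readout, no numeric limit stated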); conditions: at 20 µM (top of the series)
[9] = CellTiter-Glo luminescent readout of SW480 viability loss, NPC library primary (AID 1117343;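 active = compounds that lower viability of the colon cancer cells in the luminescence readout, with no numeric limit stated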); conditions: CellTiter-Glo luminescence; at 20 µM (top of the series) unless noted
[10] = decreased DLD-1 cellular survival, CellTiter-Glo luminescent readout, NPC compound collection, primary HTS (AID 1117346;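 active = compounds that lower survival of DLD-1 colon cancer cells in the luminescence readout, no cutoff given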); conditions: DLD-1 viability, CellTiter-Glo luminescence; at 20 µM (top of the series)
[11] = differential killing of epithelial or mesenchymal cells, primary screen, imaging, PC-3E GFP, TEM4-18 mCherry, co-culture (AID 1345086;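 active = compounds killing one labelled cell type while sparing the other, by normalised counts and ratio limits, not self-fluorescent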;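 for all read-outs here: cells exposed to compound for 72 h before imaging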;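 for red/green cell ratio (normalised): normalised mesenchymal count divided by normalised epithelial count so high means epithelial killing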); conditions: imaging cell counts, at 1 µM; for red/green cell ratio (normalised): actives lie on both sides, counts scaled to control wells, 1 = unselective
[12] = sensitizers of A549 cells to miR-34 induction, primary screen, imaging, A549 dox-inducible miR-34, nuclei and caspase counts (AID 1347080); conditions: A549 miR-34 inducible, Hoechst nuclei count, 48 h
[13] = survival rescue of mitochondrial mutant cells in low glucose, primary screen, MELAS cybrids, Rieske KO mouse fibroblasts, CellTiter-Glo (AID 1508586;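 active = mean z-score across replicates of 1.96 or higher in either the MELAS or the Rieske mutant cell line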;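 note: z relative to plate mean and SD of compound and empty wells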)
[14] = biological target: NAD(+) hydrolase SARM1 (Homo sapiens) (UniProt Q6SZW1); test: SARM1 TIR NADase inhibitors, cell lysate, NAD-Glo luminescence (AID 1508614;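 active = compound whose remaining NAD level is above about 45 nM, limit read from the data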;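 note: higher remaining NAD means stronger inhibition of SARM1 NADase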); conditions: SAM-TIR HEK293T lysate NADase, at 1 µM, stronger effect = higher value
Sequence of NAD(+) hydrolase SARM1 (Homo sapiens) (Q6SZW1 whole entry, looked up): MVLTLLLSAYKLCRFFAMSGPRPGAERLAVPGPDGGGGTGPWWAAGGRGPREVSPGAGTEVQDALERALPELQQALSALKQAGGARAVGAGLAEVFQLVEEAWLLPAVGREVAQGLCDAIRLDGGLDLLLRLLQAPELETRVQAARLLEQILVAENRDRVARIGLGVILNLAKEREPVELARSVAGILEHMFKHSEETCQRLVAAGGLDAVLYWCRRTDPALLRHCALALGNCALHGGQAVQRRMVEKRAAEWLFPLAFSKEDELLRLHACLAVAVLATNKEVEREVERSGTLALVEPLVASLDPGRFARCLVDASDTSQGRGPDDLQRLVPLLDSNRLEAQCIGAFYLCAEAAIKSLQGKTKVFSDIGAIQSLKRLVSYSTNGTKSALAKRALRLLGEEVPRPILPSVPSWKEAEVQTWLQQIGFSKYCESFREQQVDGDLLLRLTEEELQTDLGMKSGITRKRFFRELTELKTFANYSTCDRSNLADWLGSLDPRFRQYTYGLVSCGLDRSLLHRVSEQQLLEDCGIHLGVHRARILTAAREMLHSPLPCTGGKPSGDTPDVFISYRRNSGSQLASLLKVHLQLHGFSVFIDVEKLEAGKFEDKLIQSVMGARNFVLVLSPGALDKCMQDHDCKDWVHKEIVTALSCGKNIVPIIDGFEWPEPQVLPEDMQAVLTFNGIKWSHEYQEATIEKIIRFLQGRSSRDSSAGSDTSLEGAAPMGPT

[15] = measured here: epithelial PC-3E GFP cell survival
[16] = measured here: mesenchymal TEM4-18 mCherry cell survival
[17] = stronger effect = lower value, cell number ratio, induced over uninduced
[18] = measured here: relative caspase fold change +Dox/-Dox
[19] = measured here: total cells with miR-34 induction, stronger effect = lower value
[20] = measured here: total cells without miR-34 induction
[21] = MELAS cybrid survival, CellTiter-Glo 48 h, stronger effect = higher value
[22] = Rieske KO mouse fibroblast survival, CellTiter-Glo 72 h

SMILES: CCN(CC)C(=O)c1ccc(O)c(OC)c1
- survival [1]: 14.3 (inactive)
- parasite load remaining [2]: 98.8% (inactive) and 82.6% (inactive) and 34.4% (inactive)
- viability [2]: 116% and 78.8% and 105%
- nuclear beta-catenin stimulation ([3]; at 10 µM): 0.4% (inactive)
- nuclear beta-catenin stimulation ([3]; stimulation, at 2 µM): -0.5%
- insulin secretion stimulation [4]: -1.1% (inactive)
- viability decrease [5]: -5.6% (inactive)
- tube area decrease [6]: 19.7% (inactive)
- GLP1 secretion stimulation [7]: -0.9% (inactive)
- inhibition of viability [8]: -33.9% (inactive)
- viability decrease (inhibition) [9]: 107% (active)
- viability decrease (inhibition) [10]: -2.25% (inactive)
- red/green cell ratio (normalised) [11]: 1.01 (inactive)
- normalised cell number [11, 15]: 1.04
- normalised cell number [11, 16]: 1.06
- fold change [12, 17]: 0.99 (inactive) and 0.899 (inactive) and 0.849 (inactive)
- fold change [12, 18]: 1.08 and 1.38 and 3.96
- cell count [12, 19]: 10300 and 8560 and 11800
- cell count [12, 20]: 10400 and 9520 and 13900
- z-score [13, 21]: -0.598 (inactive)
- z-score [13, 22]: -0.406
- remaining NAD [14]: 10 nM (inactive)

SMILES: CCCN(CCC)CCc1cccc2c1CC(=O)N2
- parasite load remaining [2]: 55.3% (inactive)
- viability [2]: 102%
- nuclear beta-catenin stimulation ([3]; at 10 µM): 2.8% (inactive)
- nuclear beta-catenin stimulation ([3]; stimulation, at 2 µM): 1.5%
- insulin secretion stimulation [4]: 2.8% (inactive)
- viability decrease [5]: 8% (inactive)
- tube area decrease [6]: -10% (inactive)
- GLP1 secretion stimulation [7]: 3.9% (inactive)
- inhibition of viability [8]: 21.3% (inactive)
- viability decrease (inhibition) [9]: 29.8% (inactive)
- viability decrease (inhibition) [10]: 26.9% (inactive)
- red/green cell ratio (normalised) [11]: 1.06 (inactive)
- normalised cell number [11, 15]: 0.99
- normalised cell number [11, 16]: 1.05
- fold change [12, 17]: 0.948 (inactive) and 0.94 (inactive) and 0.88 (inactive)
- fold change [12, 18]: 1.29 and 1.47 and 5.03
- cell count [12, 19]: 9580 and 9680 and 11700
- cell count [12, 20]: 10100 and 10300 and 13300
- z-score [13, 21]: 0.118 (inactive) and -0.361 (inactive)
- z-score [13, 22]: 0.253 and -0.254
- remaining NAD [14]: 10 nM (inactive)

SMILES: CC(C)Cn1cnc2c(N)nc3ccccc3c21
- parasite load remaining [2]: 11.9% (inactive)
- viability [2]: 62.5%
- nuclear beta-catenin stimulation ([3]; at 10 µM): 1.6% (inactive)
- nuclear beta-catenin stimulation ([3]; stimulation, at 2 µM): 0.2%
- insulin secretion stimulation [4]: 0% (inactive)
- viability decrease [5]: -1.15% (inactive)
- tube area decrease [6]: -3.6% (inactive)
- GLP1 secretion stimulation [7]: 0.6% (inactive)
- inhibition of viability [8]: -6.6% (inactive)
- viability decrease (inhibition) [9]: 49.5% (inactive)
- viability decrease (inhibition) [10]: 0.7% (inactive)
- red/green cell ratio (normalised) [11]: 1.33 (inactive)
- normalised cell number [11, 15]: 1.11
- normalised cell number [11, 16]: 1.48
- fold change [12, 17]: 0.846 (inactive)
- fold change [12, 18]: 0.971
- cell count [12, 19]: 9200
- cell count [12, 20]: 10900
- z-score [13, 21]: 0.0496 (inactive) and 0.611 (inactive)
- z-score [13, 22]: 0.716 and 0.772
- remaining NAD [14]: 10 nM (inactive)

SMILES: CNCCCC1c2ccccc2C=Cc2ccccc21
- survival [1]: 0.667 (inactive)
- parasite load remaining [2]: 64.9% (inactive) and 67.7% (inactive)
- viability [2]: 77.6% and 100%
- nuclear beta-catenin stimulation ([3]; at 10 µM): 2% (inactive)
- nuclear beta-catenin stimulation ([3]; stimulation, at 2 µM): 0.5%
- insulin secretion stimulation [4]: 1.7% (inactive)
- viability decrease [5]: -46.9% (inactive)
- tube area decrease [6]: 40.6% (active)
- GLP1 secretion stimulation [7]: 6.8% (inactive)
- inhibition of viability [8]: 39.3% (inactive)
- viability decrease (inhibition) [9]: 87.8% (active)
- viability decrease (inhibition) [10]: 30.3% (inactive)
- red/green cell ratio (normalised) [11]: 1.06 (inactive)
- normalised cell number [11, 15]: 0.98
- normalised cell number [11, 16]: 1.04
- fold change [12, 17]: 1.12 (inactive) and 0.946 (inactive) and 0.93 (inactive)
- fold change [12, 18]: 1.27 and 1.04 and 5.53
- cell count [12, 19]: 6500 and 6350 and 11800
- cell count [12, 20]: 5820 and 6720 and 12700
- z-score [13, 21]: -0.141 (inactive)
- z-score [13, 22]: -0.441
- remaining NAD [14]: 10 nM (inactive)
